The full data set covers some 7,900 targets. This sample favours those with a hit. About 0.6% of all pairs of compound and target were hits.
Columns and labels:
Assay in all cases: log2 fold change, soluble protein after heating vs DMSO (PISA); higher = thermal stabilisation; K562 cells, 10 uM, 30 min; active = over 0.2 and 3.5 SD of the protein, either way, in both replicates (recomputed)
[1] = compound: CN1CCN(CCOc2cc(OC3CCOCC3)c3c(Nc4c(Cl)ccc5c4OCO5)ncnc3c2)CC1 [saracatinib]
In short: (§1)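 K562 cells at 2×10^6 cells/mL were treated with 10 μM compound for 30 min. Aliquots were heated for 3 min across 48°C-58°C, pooled, and extracted in PBS with 0.5% NP-40 at 4°C; soluble protein was the supernatant after 21,000xg for 90 min. Soluble protein was quantified by TMTpro 16plex LC-MS/MS with channel sums equalised, and reported as log2 fold change in thermal stability against DMSO controls, with values from duplicates.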

[2] = compound: CN1CCN(c2nc(C3=C(c4c[nH]c5ccccc45)C(=O)NC3=O)c3ccccc3n2)CC1 [sotrastaurin]
In short: as §1

[3] = compound: CN1CC[C@H](c2c(O)cc(O)c3c(=O)cc(-c4ccccc4Cl)oc23)[C@H](O)C1 [alvocidib]
In short: as §1

[4] = compound: CN1CCc2c(c3ccccc3n2Cc2ccc(C(=O)NO)cc2)C1 [Tubastatin A]
In short: as §1

[5] = compound: CNC(=O)C1=CC=CC=C1NC2=NC(=NC=C2Cl)NC3=C(C=C(C=C3)N4CCOCC4)OC
In short: as §1

[6] = compound: CNC(=O)c1ccc(Nc2ncc(C(F)(F)F)c(NCc3nccnc3N(C)S(C)(=O)=O)n2)cc1 [defactinib]
In short: as §1

[7] = compound: CNCc1ccc(-c2[nH]c3cc(F)cc4c3c2CCNC4=O)cc1 [rucaparib]
In short: as §1

[8] = compound: CNc1nc(-c2ccc3c(N)n[nH]c3c2)cc(N2C[C@@H](C(=O)NC3CCCCC3)CC[C@H]2C)n1
In short: as §1

[9] = compound: COC(=O)N[C@@H](C)CNc1nccc(-c2cn(C(C)C)nc2-c2cc(Cl)cc(NS(C)(=O)=O)c2F)n1 [encorafenib]
In short: as §1

[10] = compound: COC(=O)[C@H](CCSC)NC(=O)C1=C(C=C(C=C1)NC[C@H](CS)N)C2=CC=CC=C2
In short: as §1

[11] = compound: COC1=CC=C(C=C1)CN2C=CC3=C2C=C(C=C3)C(=O)NO
In short: as §1

[12] = compound: CON(C)C(=O)N1N=C(c2cc(F)ccc2F)S[C@@]1(CCCN)c1ccccc1 [filanesib]
In short: as §1

[13] = compound: CO[C@H]1C[C@@H]2CC[C@@H](C)[C@@](O)(O2)C(=O)C(=O)N2CCCC[C@H]2C(=O)O[C@H]([C@H](C)C[C@@H]2CC[C@H](n3cnnn3)[C@H](OC)C2)CC(=O)[C@H](C)/C=C(\C)[C@@H](O)[C@@H](OC)C(=O)[C@H](C)C[C@H](C)/C=C/C=C/C=C/1C [zotarolimus]
In short: as §1

[14] = compound: COc1cc(C(=O)O)ccc1NC(=O)[C@@H]1N[C@@H](CC(C)(C)C)[C@](C#N)(c2ccc(Cl)cc2F)[C@H]1c1cccc(Cl)c1F [idasanutlin]
In short: as §1

[15] = compound: COc1cc(Nc2ncc3c(n2)-c2ccc(Cl)cc2C(c2c(F)cccc2OC)=NC3)ccc1C(=O)O [alisertib]
In short: as §1

[16] = compound: COc1cc2nc(-c3cc(F)ccc3O)nc(N[C@@H]3CNC[C@H]3C(C)(C)O)c2cc1OC
In short: as §1

[17] = compound: COc1cc2ncnc(Nc3ccc(F)c(Cl)c3)c2cc1OCCCN1CCOCC1 [gefitinib]
In short: as §1

[18] = compound: COc1cccc2cc(-c3nc([C@H]4CC[C@H](C(=O)O)CC4)n4ncnc(N)c34)[nH]c12
In short: as §1

[19] = compound: CS(=O)(=O)CCNCc1ccc(-c2ccc3ncnc(Nc4ccc(OCc5cccc(F)c5)c(Cl)c4)c3c2)o1 [lapatinib]
In short: as §1

[20] = compound: CS(=O)(=O)N1CCN(Cc2cc3nc(-c4cccc5[nH]ncc45)nc(N4CCOCC4)c3s2)CC1 [pictilisib]
In short: as §1

Measured: log2 fold change

NDUFA4 (UniProt O00483)
Chain of UniProt O00483 (O00483 whole entry, looked up): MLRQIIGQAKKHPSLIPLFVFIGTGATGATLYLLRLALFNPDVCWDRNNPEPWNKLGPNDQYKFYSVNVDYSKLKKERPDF
inactive: [1] 0.021 | [2] 0.021 | [3] 0.022 | [4] -0.029 | [5] 0.009 | [6] -0.03 | [7] -0.106 | [8] -0.129 | [9] -0.04 | [10] 0.001 | [11] -0.022 | [12] -0.031 | [13] -0.019 | [14] 0.038 | [15] -0.024 | [16] -0.044 | [17] 0.024 | [18] 0.019 | [19] 0.048 | [20] -0.025

P4HA2 (UniProt O15460)
Chain of UniProt O15460 (O15460 whole entry, looked up): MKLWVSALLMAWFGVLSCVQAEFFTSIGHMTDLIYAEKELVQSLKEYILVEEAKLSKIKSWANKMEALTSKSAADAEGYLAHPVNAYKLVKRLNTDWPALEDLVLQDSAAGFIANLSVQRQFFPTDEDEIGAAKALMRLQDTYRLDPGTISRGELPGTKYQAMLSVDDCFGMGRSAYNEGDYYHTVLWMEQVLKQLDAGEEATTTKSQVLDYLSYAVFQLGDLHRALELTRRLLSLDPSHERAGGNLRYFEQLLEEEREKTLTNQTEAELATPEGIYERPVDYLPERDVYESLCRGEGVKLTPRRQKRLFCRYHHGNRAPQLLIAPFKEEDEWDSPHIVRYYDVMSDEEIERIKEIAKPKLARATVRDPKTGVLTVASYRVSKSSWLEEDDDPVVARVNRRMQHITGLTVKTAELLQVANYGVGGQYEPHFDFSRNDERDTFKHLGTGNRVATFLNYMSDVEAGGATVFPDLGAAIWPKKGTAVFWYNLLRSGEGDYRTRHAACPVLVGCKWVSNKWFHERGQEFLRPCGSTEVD
inactive: [1] 0.002 | [2] -0.033 | [3] 0.004 | [4] 0.098 | [5] 0.003 | [6] 0.085 | [7] 0.145 | [8] 0.016 | [9] -0.019 | [10] 0.001 | [11] -0.109 | [12] 0.078 | [13] 0.026 | [15] 0.011 | [16] -0.139 | [17] 0.006 | [18] -0.11 | [19] 0.075 | [20] -0.003

PAFAH2 (UniProt Q99487)
inactive: [1] 0.023 | [2] -0.074 | [3] -0.112 | [4] -0.196 | [5] -0.179 | [6] -0.093 | [8] -0.133 | [10] -0.067 | [11] -0.025 | [12] -0.089 | [13] 0.012 | [14] 0.153 | [16] 0.043 | [19] -0.037

NDFIP1 (UniProt Q9BT67)
Chain of UniProt Q9BT67 (Q9BT67 whole entry, looked up): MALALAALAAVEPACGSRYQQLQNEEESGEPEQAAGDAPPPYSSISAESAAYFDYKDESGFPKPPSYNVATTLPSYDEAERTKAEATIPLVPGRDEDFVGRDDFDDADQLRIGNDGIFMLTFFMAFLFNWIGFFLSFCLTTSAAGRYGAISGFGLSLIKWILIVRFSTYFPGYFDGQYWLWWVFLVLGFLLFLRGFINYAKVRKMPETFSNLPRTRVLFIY
inactive: [1] -0.274 | [2] -0.028 | [3] -0.088 | [4] 0.056 | [5] 0.124 | [6] 0.015 | [7] 0.286 | [8] -0.187 | [9] -0.001 | [10] -0.115 | [11] 0.051 | [12] -0.134 | [13] 0.106 | [14] -0.034 | [15] -0.105 | [17] -0.155 | [18] -0.14 | [20] 0.228

OPHN1 (UniProt O60890)
Chain of UniProt O60890 (O60890 whole entry, looked up): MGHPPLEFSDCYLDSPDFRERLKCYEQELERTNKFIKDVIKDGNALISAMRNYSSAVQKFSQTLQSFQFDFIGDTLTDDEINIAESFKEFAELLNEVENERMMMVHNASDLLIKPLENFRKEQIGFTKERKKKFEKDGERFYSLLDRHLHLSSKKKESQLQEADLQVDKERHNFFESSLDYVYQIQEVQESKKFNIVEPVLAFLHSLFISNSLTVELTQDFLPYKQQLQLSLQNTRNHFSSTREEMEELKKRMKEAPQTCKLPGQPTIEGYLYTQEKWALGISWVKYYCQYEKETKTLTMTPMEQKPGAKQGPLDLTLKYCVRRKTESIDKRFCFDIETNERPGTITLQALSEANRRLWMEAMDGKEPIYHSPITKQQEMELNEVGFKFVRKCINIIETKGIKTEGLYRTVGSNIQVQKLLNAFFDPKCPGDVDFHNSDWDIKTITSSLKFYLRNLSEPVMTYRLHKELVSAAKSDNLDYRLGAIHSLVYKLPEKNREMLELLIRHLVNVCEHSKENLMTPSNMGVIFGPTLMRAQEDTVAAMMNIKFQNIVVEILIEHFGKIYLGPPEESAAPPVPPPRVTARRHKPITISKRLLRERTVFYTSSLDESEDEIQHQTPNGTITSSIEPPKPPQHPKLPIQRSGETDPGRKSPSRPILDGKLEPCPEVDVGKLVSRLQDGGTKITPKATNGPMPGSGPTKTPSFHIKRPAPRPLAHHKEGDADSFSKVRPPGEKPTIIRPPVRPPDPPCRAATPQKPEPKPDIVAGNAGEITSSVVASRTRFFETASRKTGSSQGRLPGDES
inactive: [1] -0.033 | [2] 0.011 | [3] 0.094 | [4] -0.008 | [5] -0.036 | [7] -0.011 | [8] -0.01 | [9] 0.038 | [11] -0.261 | [12] -0.004 | [13] -0.049 | [14] -0.015 | [15] -0.036 | [17] -0.002 | [18] 0.04 | [20] 0.242

MINK1 (UniProt Q8N4C8)
Chain of UniProt Q8N4C8 (Q8N4C8 whole entry, looked up): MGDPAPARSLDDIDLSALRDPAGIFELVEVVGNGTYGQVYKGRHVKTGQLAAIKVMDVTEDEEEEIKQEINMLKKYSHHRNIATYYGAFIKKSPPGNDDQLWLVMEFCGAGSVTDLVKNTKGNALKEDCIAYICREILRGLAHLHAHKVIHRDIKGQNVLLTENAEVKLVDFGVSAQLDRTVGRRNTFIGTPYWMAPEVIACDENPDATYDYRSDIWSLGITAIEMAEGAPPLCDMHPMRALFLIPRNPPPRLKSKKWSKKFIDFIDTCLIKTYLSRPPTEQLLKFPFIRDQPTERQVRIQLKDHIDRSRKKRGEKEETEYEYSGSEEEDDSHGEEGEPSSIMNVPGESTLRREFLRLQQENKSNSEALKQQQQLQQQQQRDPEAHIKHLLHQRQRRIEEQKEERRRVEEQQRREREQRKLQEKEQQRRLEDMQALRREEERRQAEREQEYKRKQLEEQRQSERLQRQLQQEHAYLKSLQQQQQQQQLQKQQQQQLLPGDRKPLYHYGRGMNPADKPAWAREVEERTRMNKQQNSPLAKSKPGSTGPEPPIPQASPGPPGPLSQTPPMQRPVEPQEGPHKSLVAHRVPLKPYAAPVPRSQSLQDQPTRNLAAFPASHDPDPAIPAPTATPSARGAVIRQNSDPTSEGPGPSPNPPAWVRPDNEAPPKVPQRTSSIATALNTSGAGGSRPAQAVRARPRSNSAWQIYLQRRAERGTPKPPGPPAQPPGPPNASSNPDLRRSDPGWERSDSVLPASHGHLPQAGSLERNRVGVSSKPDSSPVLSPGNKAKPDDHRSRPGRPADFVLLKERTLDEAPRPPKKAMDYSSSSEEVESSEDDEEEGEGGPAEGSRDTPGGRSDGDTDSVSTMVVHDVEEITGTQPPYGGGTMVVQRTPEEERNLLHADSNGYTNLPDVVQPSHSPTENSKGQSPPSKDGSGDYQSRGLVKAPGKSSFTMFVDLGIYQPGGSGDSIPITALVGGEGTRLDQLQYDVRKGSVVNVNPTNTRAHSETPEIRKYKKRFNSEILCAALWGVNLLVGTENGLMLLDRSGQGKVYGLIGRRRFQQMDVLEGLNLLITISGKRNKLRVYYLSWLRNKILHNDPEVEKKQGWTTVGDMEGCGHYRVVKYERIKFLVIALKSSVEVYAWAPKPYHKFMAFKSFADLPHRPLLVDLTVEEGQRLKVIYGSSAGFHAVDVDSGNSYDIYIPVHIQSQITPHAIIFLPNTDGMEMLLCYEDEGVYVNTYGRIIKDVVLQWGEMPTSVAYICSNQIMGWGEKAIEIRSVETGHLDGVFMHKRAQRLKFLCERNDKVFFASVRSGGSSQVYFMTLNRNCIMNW
inactive: [1] -0.052 | [2] -0.009 | [3] -0.027 | [4] -0.015 | [5] -0.007 | [6] -0.069 | [7] -0.033 | [8] -0.029 | [9] 0.044 | [10] 0.012 | [11] -0.054 | [12] -0.003 | [13] 0.014 | [14] 0.013 | [15] -0.042 | [16] -0.064 | [18] 0.024 | [19] 0.024 | [20] -0.019

MLX (UniProt Q9UH92)
Chain of UniProt Q9UH92 (Q9UH92 whole entry, looked up): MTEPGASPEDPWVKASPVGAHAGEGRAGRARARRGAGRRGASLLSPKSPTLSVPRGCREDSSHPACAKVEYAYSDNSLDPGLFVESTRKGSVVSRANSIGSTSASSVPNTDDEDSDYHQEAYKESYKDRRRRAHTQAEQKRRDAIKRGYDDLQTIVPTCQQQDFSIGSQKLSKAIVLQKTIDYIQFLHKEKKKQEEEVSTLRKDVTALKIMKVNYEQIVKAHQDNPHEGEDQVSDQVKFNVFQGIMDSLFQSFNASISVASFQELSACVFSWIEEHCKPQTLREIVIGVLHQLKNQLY
inactive: [1] -0.171 | [2] -0.084 | [3] -0.037 | [4] 0.075 | [5] -0.149 | [7] -0.169 | [8] 0.004 | [9] 0.149 | [11] -0.054 | [12] 0.027 | [13] -0.009 | [14] -0.071 | [15] -0.014 | [16] 0.025 | [17] 0.022 | [18] 0.057 | [19] -0.099 | [20] 0.05

NAA38 isoform 2 (UniProt Q9BRA0)
Chain of UniProt Q9BRA0 (Q9BRA0 whole entry, looked up): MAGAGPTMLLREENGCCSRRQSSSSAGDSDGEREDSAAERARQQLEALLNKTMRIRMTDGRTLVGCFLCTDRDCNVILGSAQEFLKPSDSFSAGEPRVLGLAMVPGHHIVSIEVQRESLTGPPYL
inactive: [1] -0.02 | [2] 0.009 | [3] -0.108 | [4] 0.081 | [5] -0.044 | [6] -0.101 | [7] 0.023 | [8] 0.044 | [9] 0.022 | [10] -0.058 | [11] 0.033 | [12] -0.014 | [13] 0.001 | [14] -0.045 | [15] 0.044 | [16] -0.005 | [17] 0.02 | [18] 0.052 | [19] 0.062 | [20] 0.023

MTHFD1, A0A384N5Y3
Chain of MTHFD1, A0A384N5Y3 (A0A384N5Y3 whole entry, looked up): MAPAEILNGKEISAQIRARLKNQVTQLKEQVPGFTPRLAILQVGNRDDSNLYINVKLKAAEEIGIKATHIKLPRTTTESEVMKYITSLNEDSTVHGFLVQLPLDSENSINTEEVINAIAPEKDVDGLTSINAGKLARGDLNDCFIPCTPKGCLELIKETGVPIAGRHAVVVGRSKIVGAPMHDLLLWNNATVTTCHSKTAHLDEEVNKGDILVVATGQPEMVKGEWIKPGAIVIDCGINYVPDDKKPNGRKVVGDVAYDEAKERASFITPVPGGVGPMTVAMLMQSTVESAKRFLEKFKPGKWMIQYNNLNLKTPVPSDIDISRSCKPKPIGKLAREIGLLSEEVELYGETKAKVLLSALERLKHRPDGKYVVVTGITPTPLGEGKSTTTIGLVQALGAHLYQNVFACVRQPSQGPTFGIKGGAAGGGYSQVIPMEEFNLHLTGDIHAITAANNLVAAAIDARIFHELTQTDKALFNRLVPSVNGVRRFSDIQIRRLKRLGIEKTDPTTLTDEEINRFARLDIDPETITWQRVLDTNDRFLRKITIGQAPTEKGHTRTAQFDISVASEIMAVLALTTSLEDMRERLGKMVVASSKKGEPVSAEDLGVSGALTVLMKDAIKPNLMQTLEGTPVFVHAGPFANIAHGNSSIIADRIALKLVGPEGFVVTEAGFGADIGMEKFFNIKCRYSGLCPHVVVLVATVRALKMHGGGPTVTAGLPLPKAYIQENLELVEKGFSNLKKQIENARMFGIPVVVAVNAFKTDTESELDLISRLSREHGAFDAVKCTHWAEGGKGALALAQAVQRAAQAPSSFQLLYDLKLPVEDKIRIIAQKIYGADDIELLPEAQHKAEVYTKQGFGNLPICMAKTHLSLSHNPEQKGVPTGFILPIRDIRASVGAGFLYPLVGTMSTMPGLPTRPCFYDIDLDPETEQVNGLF
inactive: [1] -0.047 | [2] 0.025 | [3] -0.129 | [4] 0.032 | [6] -0.173 | [7] -0.039 | [8] -0.004 | [9] -0.003 | [10] -0.036 | [12] -0.025 | [13] -0.032 | [14] 0.024 | [15] -0.011 | [16] 0.055 | [17] 0.075 | [18] 0.001 | [19] -0.016 | [20] 0.107

Source: the supplement of paper PMC10849652
